This is a sample that favours compounds with a hit; in the whole collection about 19% have one here.
IL1B secr inh: inflammasome signaling inhibition, IL-1 beta readout. AID 743279. 4.7% of 360,000 active. THP-1 LPS/ATP IL-1B secretion, AlphaLISA, 16 h; active compounds read low. activity change, % at 57.5 µM; in the data active = activity change below about -50%; inconclusive = mostly about -30% to -49%
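THP-1 cells pretreated 1 hr with compounds (up to 57.5 uM final), then stimulated with LPS (250 ng/mL final) plus ATP (1.25 mM final); secreted IL-1B measured by AlphaLISA after 16 hr, decreased signal indicating inhibition.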
Giardia kill: kills Giardia lamblia. Giardia lamblia trophozoite viability. activity change, % at 7.66 µM, hits read low. 0.15% of 340,000 active. AID 540267; in the data active = activity change below about -80%; inconclusive = between about -30% and that limit;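 also: parasites exposed to compound for two days anaerobically before the ATP read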
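Giardia trophozoites, 100 cells per well, were exposed to compounds for 48 hrs at 37 deg C under anaerobic conditions; viability was then read as ATP content by bioluminescence after 15-30 min at room temperature.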
TDP1 cell CPT: DT40-hTDP1 cell growth loss with CPT; chicken DT40 Tdp1-/-;hTDP1 cells + 20 nM CPT, ATP luminescence, 48 h; Potency, µM (top dose mostly 46.2 µM), inactives show at the highest dose activity change, negative = growth inhibition, usual class: inhibitors; 12% of 420,000 active; also: potency is read from the fitted curve at half-maximal effect; nearly all actives have a fitted effect of over 55% in size
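Chicken DT40 Tdp1-/- cells stably complemented with human TDP1 were seeded at 400 cells/well in medium containing 20 nM camptothecin, exposed to pin-transferred compounds, and grown at 37 °C for at least 48 hr. Viability was read as ATP luminescence.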
ELG1 repair inh: ELG1-dependent DNA repair inhibition; HEK293T ELG1-luciferase reporter, luminescence, 16 h; DNA damage induced by 5-fluorouridine; Potency, µM (doses to about 46.1 µM), without a hit: at the top dose activity change, negative = inhibition, most hits filed as inhibitors; 2.3% of 330,000 active; also: potency is read from the fitted curve at half-maximal effect; nearly all actives have a fitted effect of over 55% in size
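HEK293T cells expressing luciferase-tagged ELG1 (2,000/well) received 5-Fluorouridine plus compound or DMSO for 16 hr at 37 °C. Luciferase was read by ONE-Glo luminescence after 30 min at room temperature.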
DT40 TDP1 no CPT: qHTS for Inhibitors of human tyrosyl-DNA phosphodiesterase 1 (TDP1): qHTS in cells in absence of CPT | 15% of 420,000 active | Potency, µM (top dose mostly 46.2 µM), for the others: top-dose activity change, negative = growth inhibition, hits mostly inhibitors | DT40 Tdp1-/- hTDP1 cells, no CPT, ATP luminescence, 48 h | AID 686978, 2013; also: potency is read from the fitted curve at half-maximal effect; nearly all actives have a fitted effect of over 55% in size
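Cells were dispensed at 400 per well, compounds added by pin tool, plates incubated ≥48 hr at 37 °C, then CellTiter-Glo added for 30 min at room temperature before luminescence reading. Line: DT40 Tdp1-/- complemented with hTDP1; camptothecin omitted.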
TDP1 block: TDP1 (human) enzyme inhibition | Q9NUW8 | recombinant TDP1, AlphaScreen DNA substrate cleavage | Potency, µM (series often up to 130 µM), for inactives: at the top dose activity change, negative = inhibition, actives largely listed as inhibitors | 0.28% of 350,000 active | AID 485290; also: potency is read from the fitted curve at half-maximal effect; nearly all actives have a fitted effect of over 40% in size
Target sequence (Q9NUW8 whole entry, looked up): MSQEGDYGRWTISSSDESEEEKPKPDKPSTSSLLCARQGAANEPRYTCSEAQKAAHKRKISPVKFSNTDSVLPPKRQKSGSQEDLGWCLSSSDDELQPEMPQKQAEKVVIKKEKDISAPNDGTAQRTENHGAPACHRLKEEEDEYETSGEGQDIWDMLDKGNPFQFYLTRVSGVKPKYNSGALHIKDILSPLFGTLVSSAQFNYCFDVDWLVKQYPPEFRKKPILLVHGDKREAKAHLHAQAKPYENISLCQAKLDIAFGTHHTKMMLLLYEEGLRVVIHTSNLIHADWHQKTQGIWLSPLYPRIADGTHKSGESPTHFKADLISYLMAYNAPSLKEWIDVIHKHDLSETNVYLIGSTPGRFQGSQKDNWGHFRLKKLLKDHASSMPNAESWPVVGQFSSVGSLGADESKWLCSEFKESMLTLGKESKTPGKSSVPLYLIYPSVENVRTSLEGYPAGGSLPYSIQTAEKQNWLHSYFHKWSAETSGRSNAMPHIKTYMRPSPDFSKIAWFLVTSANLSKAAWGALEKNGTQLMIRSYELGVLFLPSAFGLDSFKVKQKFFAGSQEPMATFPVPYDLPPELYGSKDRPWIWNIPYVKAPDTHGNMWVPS
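Steps: enzyme plus compound, 15 min RT; add biotin/phosphotyrosine-FITC oligonucleotide (15 nM final), react 5 min; add donor/acceptor beads (10 ug/ml final), 10 min; read AlphaScreen. Tdp1 at 1 nM final.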
* = called active by the depositor; ? = inconclusive; · = no result given; [ ] = dose if it differs, or a comment. Unless noted, calls follow the shape of the dose curve; as a rule, active = well fitted curve in the direction sought with a large enough effect; inconclusive = small, poorly fitted or top-dose-only effect, or another doubt; inactive = no such curve, though single readings can be large; an effect the other way counts as inactive or inconclusive. % is scaled to controls: 0 for no effect and ±100 for the full control effect.

SMILES	IL1B secr inh	Giardia kill	TDP1 cell CPT	ELG1 repair inh	DT40 TDP1 no CPT	TDP1 block
CCOc1ccc(C(=O)NCC(=O)OCCN2C(=O)c3ccccc3C2=O)cc1OCC	2	31	-11%	-1%	3%	1%
CC(Sc1nnc(-c2ccncc2)n1C)C(=O)Nc1ccc(N2CCOCC2)cc1 (centres undefined)	2	-7	0%	26%	5%	3%
CC(=O)Nc1ccc(S(=O)(=O)N2CCN(CCc3ccccc3)CC2)cc1	-28	-10	-5%	-29%	6%	5%
CCCCC1(CC(=O)OCC)SCCN1C(N)=O (centres undefined)	24	·	1%	·	-14%	·
CCCCn1cc(S(=O)(=O)c2cc(C)ccc2C)c(=O)c2cc(F)c(N3CCC(C)CC3)cc21	·	·	?	·	9%	4%
Cc1cc(/C=N\NC(=O)CC(=O)NC2CCCCC2)c(C)n1-c1ccc(Cl)cc1	-9	2	?	-10%	?	3%
Clc1ccc(CNCCC2=CCCCC2)cc1	-76*	2	-18%	-15%	-21%	0%
Clc1ccc(-c2cn(-c3ccccc3)c3[n+]2CCS3)cc1	-51*	-13	?	-12%	6.5µM*	0%
CCc1ccccc1N(CC(=O)N1CCCCCC1)S(C)(=O)=O	4	1	-5%	-17%	-1%	2%
O=C(Nc1cccc(C(=O)OCc2cc(=O)n3c4c(sc3n2)CCCC4)c1)c1ccccc1	·	·	?	·	16µM*	9%
CCOC(=O)CSc1nc2ccccc2c(=O)[nH]1	-19	-2	-28%	1%	-10%	3%
CN(Cc1ccccc1)C(=O)c1nn2cccnc2c1Cl	20	10	-5%	6%	?	3%
Cc1ccccc1-c1noc(-c2ccccc2C(=O)NCc2ccco2)n1	?	6	?	?	18µM*	0%
COC(=O)[C@H](CCSC)NC(=O)C/C=C\[C@@H](C)CO	·	·	·	·	·	7%[21 µM]
Cc1ccc(Nc2nnc(SC(C)C(=O)Nc3c(C)n(C)n(-c4ccccc4)c3=O)s2)cc1 (centres undefined)	-7	-27	-18%	-1%	?	5%
COC(=O)c1cc(=O)n(-c2ccccc2)c(=Nc2ccccc2)s1	-58*	-29	?	?	23µM*	4%
CC(C)(C=O)C1=CC(=O)c2ccccc2C1=O	-103*	-6	0.18µM*	?	0.41µM*	1%
COc1ccc(C(=O)NCCN2Cc3cc(C)ccc3OC(C)C2)c(OC)n1 (centres undefined)	·	·	8%[9.04 µM]	·	-17%	·
COc1ccc(NC(=O)CNC(=O)Cc2cccc3ccccc23)c(OC)c1	9	10	6%	1%	-14%	2%[0.505 µM]
Cc1ccc(CNC(=O)CS(=O)(=O)Cc2nc(-c3ccc(C)cc3)oc2C)cc1	-26	18	-5%	-13%	4%	-5%
COC(=O)C1=C(C)N=C2SCCC(=O)N2C1c1ccc(OCc2ccccc2)c(OC)c1 (centres undefined)	·	·	?	·	?	6%
O=C(N/N=C/c1ccc(Cl)c([N+](=O)[O-])c1)c1ccc2nc[nH]c2c1	-96*	2	0%	13%	-8%	5%
COCc1cc(C)nc(SCC[N+](C)(C)CC(=O)Nc2cccc(C(F)(F)F)c2)c1C#N	-51*	16	21µM*	13%	?	9%
CCOc1ccc(CCNC(=O)c2cccc(S(=O)(=O)N3CCN(C(C)=O)CC3)c2)cc1OCC	-4	-7	-20%	-2%	-10%	0%
CCc1ccc(OCC(=O)Nc2ccc(Cl)c(-c3nc4cc(C)cc(C)c4o3)c2)cc1	·	·	-25%	·	?	·
SMILES	IL1B secr inh	Giardia kill	TDP1 cell CPT	ELG1 repair inh	DT40 TDP1 no CPT	TDP1 block
COc1ccc2[nH]c(C)c(CCNC(=S)Nc3ccccc3OC)c2c1	-13	-16	18µM*	?	23µM*	9%
COc1ccc(OC)c(NC(=O)COC(=O)COc2ccc(Nc3ccccc3)cc2)c1	-4	1	1%	?	-8%	9%
CC(=O)c1ccc(NC(=O)c2noc3c2CCC3)cc1	-1	6	2%	?	10%	25µM*
O=C(Nc1cccc(C(=O)NC2CCCC2)c1)c1ccccc1	?	10	?	-2%	?	4%[56.1 µM]
Cc1ccc(NC(=O)C(=O)NCC2CCCN2S(=O)(=O)c2cccs2)c(C)c1 (centres undefined)	-10	-6	18µM*	-14%	?	-5%
Cc1ccc(C=C2C=C(c3ccccc3)OC2=O)cc1	-19	·	?	·	26µM*	·
CCN1C(=O)/C(=C/C=C2\C=CN(CC)c3ccccc32)SC1=S	-1	-21	16µM*	?	16µM*	5%
COc1ccc(N=c2scc(-c3ccc(S(=O)(=O)N4CCOCC4)cc3)n2CCCO)cc1	·	·	·	15µM*	·	7%
O=C(Nc1ccccn1)c1c(O)c2cccc3c2n(c1=O)CCC3	19	-13	15µM*	?	15µM*	5%
COc1ccc(C(=O)NCc2nnc(SCC(=O)N3CCCc4ccccc43)o2)cc1OC	-8	-5	-11%	1%	-3%	3%
Cc1ccc(C)c(NC(=O)c2nc(-c3ccccc3)n(-c3ccccc3)n2)c1	?	-3	?	?	?	1%
COc1ccc2cc(CNc3ccccc3)c(=O)n(CC(=O)Nc3ccc(C(C)=O)cc3)c2c1	·	·	·	·	·	8%
Fc1ccccc1C1CC(c2ccco2)=Nc2ccccc2S1 (centres undefined)	-5	?	?	?	13µM*	·
COc1cc(OC)c2c(-c3cccc(-c4sccc4C(C)=O)c3)cc(=O)oc2c1	27	-7	3.7µM*	?	4.1µM*	0%[56.1 µM]
COC(=O)C1=C(C)N(Cc2ccccc2)C(=NCCCCO)N[C@H]1c1ccccc1	2	3	?	8%	?	·
COc1ccc(OC)c(/C=C/c2ccccc2)c1	·	·	-25%	·	-1%	·
CCN(CC(=O)Nc1ccc2c(c1)OCCO2)c1nc(-c2cccnc2)nc2ccccc12	-30	-14	?	13µM*	23µM*	8%
Cc1ccc(SC2=C[C@@]3(O)CC[C@@H](O)[C@@](Sc4ccc(C)cc4)(C2=O)[C@H]3O)cc1	-8	·	23µM*	·	?	·
